GDH-TPI counter-1 = counter-screen for M. tuberculosis FBA inhibitors: GDH-TPI coupled enzymes; inhibition, % at 4.8 µM; GDH-TPI coupled enzyme counterscreen, NADH absorbance; 360,000 compounds, 1.2% hits; in the data active means inhibition above about 30%;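 further: 0% = DMSO wells and 100% = wells lacking the enzyme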
RecA intein inh = Mtb RecA intein splicing inhibition | cell-free RecA intein splicing, fluorescence | inhibition, % (test concentration not listed) | 290,000 compounds, 0.75% hits | AID 2221; in the data active means inhibition above about 30%;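 further: 0% = vehicle wells and 100% = reference inhibitor control wells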
Target sequence (P9WHJ3 whole entry, looked up): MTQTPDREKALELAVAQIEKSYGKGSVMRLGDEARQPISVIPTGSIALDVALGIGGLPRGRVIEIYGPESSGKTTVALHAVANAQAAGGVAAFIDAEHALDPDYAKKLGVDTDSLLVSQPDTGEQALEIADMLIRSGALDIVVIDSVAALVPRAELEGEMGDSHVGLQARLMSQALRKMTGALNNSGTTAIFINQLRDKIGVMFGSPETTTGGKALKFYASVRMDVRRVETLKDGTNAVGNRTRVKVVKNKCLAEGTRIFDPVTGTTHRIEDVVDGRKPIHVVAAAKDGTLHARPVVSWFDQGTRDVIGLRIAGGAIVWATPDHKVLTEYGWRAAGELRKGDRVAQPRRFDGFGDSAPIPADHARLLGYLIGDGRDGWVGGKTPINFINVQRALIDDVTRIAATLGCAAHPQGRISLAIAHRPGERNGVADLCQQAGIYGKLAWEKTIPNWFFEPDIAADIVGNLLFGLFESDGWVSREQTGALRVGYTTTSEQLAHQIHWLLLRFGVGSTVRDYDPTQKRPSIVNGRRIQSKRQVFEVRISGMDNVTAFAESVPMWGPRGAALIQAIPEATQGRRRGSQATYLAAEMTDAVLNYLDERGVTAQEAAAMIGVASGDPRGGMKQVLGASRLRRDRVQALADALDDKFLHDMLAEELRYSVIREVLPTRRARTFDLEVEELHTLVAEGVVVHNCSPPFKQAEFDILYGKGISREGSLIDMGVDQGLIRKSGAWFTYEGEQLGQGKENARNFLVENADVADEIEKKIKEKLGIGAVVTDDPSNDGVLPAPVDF
Mtb FBA inh = inhibits M. tuberculosis FBA enzyme; 360,000 compounds, 2.3% hits; inhibition, % at 1 µM; P9WQA3; purified M. tuberculosis FBA, fluorescence read-out;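 further: 0% = vehicle and 100% = reference inhibitor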
CCHFV vOTU inh = blocks the CCHF virus ovarian tumor domain protease. inhibition, % at 11.5 µM. 370,000 compounds, 0.55% hits. CCHFV vOTU protease, Pep-AMC fluorescence. AID 651958; in the data active means inhibition above about 30%; further: 0% = vehicle wells with enzyme and 100% = no enzyme wells
Mtb FBA confirm = confirmation of M. tuberculosis fructose-bisphosphate aldolase inhibitors | inhibition, % at 1 µM | AID 651616 | purified M. tuberculosis FBA, fluorescence read-out | 5,600 compounds, 78% hits | shares compounds with Mtb FBA inh;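 further: 0% = vehicle wells and 100% = reference inhibitor wells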
GDH-TPI counter-2 = counter-screen for M. tuberculosis FBA inhibitors: GDH-TPI coupled enzyme inhibition; GDH-TPI coupled enzyme counterscreen, fluorescence; inhibition, % at 1 µM; shares compounds with Mtb FBA inh; AID 652141; 5,600 compounds, 81% hits; in the data active means inhibition above about 10%
GDH-TPI DR = GDH-TPI dose response counter-screen for Mtb FBA; AID 652145; GDH-TPI coupled enzyme assay, fluorescence, artifact counterscreen; shares compounds with Mtb FBA inh; 170 compounds, 79% hits; IC50, µM; call rule not given here
Numbers without * were called inactive; i = inactive; . = no result given; + = active, no number. In the library only some 4.2% were active in any assay of this set; here they are far more common. Unless noted, no stated cut-off is given here; in the data, active means inhibition above about 27%; inactive means the rest.

SMILES	GDH-TPI counter-1	RecA intein inh	Mtb FBA inh	CCHFV vOTU inh	Mtb FBA confirm	GDH-TPI counter-2	others
CC(c1nc2ccccc2[nH]1)n1c(=O)c(-c2ccco2)nc2ccccc21 (stereo not given)	.	.	.	9	.	.
CCN(CC)S(=O)(=O)c1ccc(OC)c(NC(=O)c2cc3c(=O)n4ccccc4nc3s2)c1	0	-4	1	1	.	.
COc1ccc(/C=C2\Oc3ccccc3C2=O)cc1	12	.	84*	-48	18	8	GDH-TPI DR=1.6*
CCCCn1c(N)c(N(CCOC)C(=O)c2nn(CC)c(=O)c3ccccc23)c(=O)[nH]c1=O	10	0	3	-3	.	.
CNC(=S)N/N=C/c1ccc(-c2ccc(C(=O)O)cc2)o1	53*	-4	41*	-37	+	+
CNc1nccc(-c2ccc(F)cc2)c1C#N	6	-2	32*	-75	145*	96*
COc1ccc(S(=O)(=O)N2CCCCC2c2cc(C(=O)Nc3ccc(F)c(Cl)c3)no2)cc1 (stereo not given)	4	.	-1	-19	.	.
COCCNC(=O)c1c(N)n(Cc2ccco2)c2nc3ccccc3nc12	18	i	83*	-178	76*	67*
Cc1cccc(S(=O)(=O)N2CCC[C@H]2C(=O)N2CCC[C@@H]2C(=O)NCc2ccccc2)c1	.	.	.	7	.	.
CC(=O)c1ccc(N2CCN(S(=O)(=O)c3c(C(=O)N4CCCCC4)c(C)n(C)c3C)CC2)cc1	24	1	3	10	.	.
Oc1ccccc1C=Nc1cccc2ccccc12	-7	2	42*	-20	15	-3	GDH-TPI DR=9.3*
Cc1nnc(SCC(=O)Nc2sc3c(c2C(N)=O)CCC(C)C3)[nH]c1=O (stereo not given)	1	.	0	4	.	.
O=C(Cn1cc(C(F)(F)F)cc(Cl)c1=O)Nc1cccc(S(=O)(=O)N2CCCCC2)c1	-2	.	-1	1	.	.
COCCN(CCOC)c1cc(C)c(C#N)c2nc3ccccc3n12	7	-201	39*	-40	43*	41*
COC(=O)C1CN(Cc2ccc(OC)cc2)CCS(=O)(=O)N1Cc1ccc(C)cc1 (stereo not given)	.	.	.	2	.	.
CCn1c(C)cc2c(c1=O)C(c1ccc3c(c1)OCO3)C(C#N)=C(N)O2 (stereo not given)	11	0	6	-7	.	.
O=C(Cc1ccccc1)Nc1cccc(-c2nnc(-c3ccco3)o2)c1	5	1	32*	2	38*	35*
Cc1ccc(-c2cc(-c3ccc(C)cc3)[n+](-c3ccc(C(=O)[O-])cc3)c(-c3ccc(C)cc3)c2)cc1	46*	40*	38*	-2	14	7	GDH-TPI DR=3.8*
Cc1cc(NS(=O)(=O)c2ccc(NC(=O)c3ccc(Cl)cc3[N+](=O)[O-])cc2)no1	-5	0	-1	0	.	.
CN(Cc1ccccc1)C(=O)OCc1cn(Cc2ccccc2C(F)(F)F)nn1	.	.	.	9	.	.
CCOC(=O)Oc1ccc2c(=O)c(Oc3cccc(C)c3)coc2c1	16	0	16	-24	.	.
COc1ccc(C(=O)NCc2ccc3c(c2)OCO3)cc1S(=O)(=O)N1CCCC1	3	.	0	8	.	.
Cc1ccc(-c2cc(C(=O)N/N=C/C=C/c3ccccc3)n[nH]2)s1	24	0	2	13	.	.
CC1C(=O)N(Cc2cn(Cc3ccco3)nn2)CCS(=O)(=O)N1Cc1ccc(-c2ccc(F)cc2)cc1 (stereo not given)	-6	.	0	-3	.	.
CC(=O)C12CCCCC1CC1[C@@H]3CC(C)C4=CC(=O)CC[C@]4(C)C3CC[C@@]12C (stereo not given in full)	2	4	34*	-12	187*	175*
SMILES	GDH-TPI counter-1	RecA intein inh	Mtb FBA inh	CCHFV vOTU inh	Mtb FBA confirm	GDH-TPI counter-2	others
Cc1ccccc1S(=O)(=O)N1CCCc2nc(-c3ccc(Br)cc3)ccc21	.	.	.	-15	.	.
Cc1ccc(-c2nc3ncccc3o2)cc1NC(=O)CC(C)C	-2	-3	30*	-18	5	-7
CCOC(=O)c1oc2cccc(OCC(O)CNC(C)C)c2c1C (stereo not given)	8	2	91*	-15	11	-4	GDH-TPI DR=1.5*
COCCCNc1ccn2nc(-c3ccc(Cl)cc3)cc2n1	14	.	34*	0	87*	76*
COc1ccc(-c2cn3cccnc3n2)cc1NC(=O)c1cc(OC)c(OC)c(OC)c1	20	3	32*	-38	+	+
COc1ccc(C2Nc3ccccc3C(=O)N2c2ccc(C)cc2)cc1COc1ccccn1 (stereo not given)	11	-1	34*	-24	+	+
CCOc1cc(/C=N/NC(=O)c2cccnc2)ccc1OCC(N)=O	14	3	-2	-5	.	.
O=C(Nc1cc([N+](=O)[O-])ccc1O)c1ccc2c(c1)C(=O)N(Cc1ccco1)C2=O	15	4	-7	8	.	.
CSc1ccc(/C=N/n2c(C)nc3ccccc3c2=O)cc1	10	0	-1	-4	.	.
Nc1nc(SCc2ccccc2)c2ncn(C3CCCCC3)c2n1	4	.	6	-6	.	.
COc1ccc(-c2nn(-c3ccccc3)cc2CO)cc1	12	1	2	4	.	.
O=C(c1ccc2nc(Cc3cccc(Cl)c3)oc2c1)N1CCC(CO)CC1	0	2	-2	13	.	.
COc1cccc(-c2onc3ccc(C(=O)/C=C/N(C)C)cc23)c1	11	6	0	-11	.	.
Cc1cc(=O)oc2cc(NC(=O)CN3C(=O)NC(C)(c4ccccc4)C3=O)ccc12 (stereo not given)	11	-3	61*	-50	137*	103*
Cc1nc2c(cc1N)nc(C)n2Cc1ccccc1	0	1	99*	-30	20	3	GDH-TPI DR=1.2*
CN(c1ccc(NC(=O)Cc2c[nH]c3ccccc23)cc1)c1ccccn1	.	.	.	3	.	.
COc1ccc(OC)c(/C=C/C(=O)Oc2ccc(C(C)=O)cc2)c1	11	-4	33*	-33	132*	107*
Cc1ccc(NC(=O)N2CCCCCC2)c(C)c1	0	1	2	8	.	.
COCC(=O)Nc1nc2n(n1)C(c1ccc(OC)cc1)CC(c1ccc(OC)cc1)N2 (stereo not given)	7	-11	0	-9	.	.
CCC(C)Sc1ccc(-c2nc3cc(C)ccn3c2NC2CCCCC2)cc1 (stereo not given)	29	.	33*	27	+	+
O=C(c1cccc(NS(=O)(=O)c2ccc(F)c(F)c2)c1)N1CCCCC1	4	.	-1	4	.	.
CC(C)CC(=O)Nc1ccc2nn(-c3ccccc3)nc2c1	18	4	72*	-39	3	-1
Cc1nc2c(C)cccn2c(=O)c1NC(=O)COc1ccccc1	20	0	0	3	.	.
C=CCNC(=S)N/N=C/c1ccc(-c2ccc(OC)cc2)o1	14	3	29*	-14	-6	-6
O=c1cc(/C=C/c2c(F)cccc2Cl)[nH]c2ccccc12	14	-13	45*	-27	53*	33*
CN(C)C(=S)NCc1ccccc1	1	2	5	15	.	.
CN1CCN(C(=O)c2cc3c(ccc4ccccc43)oc2=O)CC1	12	-65	54*	-146	45*	31*

Bioassay records as filed in PubChem BioAssay.
